Percent Effect data for 40 compounds are collected here from ChEMBL document CHEMBL3988442, “University of Dundee, Small-Polar-MMV Screening Library” (2021).

Molecules are shown by their SMILES.

The species entered for the assay is Homo sapiens. Kind of assay: To identify inhibition of the IFN signalling (Jak-Stat) pathway via expression of an eGFP reporter gene under the control of an IFN-stimulated response element (ISRE) containing MxA promoter. Set-up: scale not given: direction of the effect not stated beside the values. The class given is functional. The note with it: 30 µM.
Consider `Cc1ccccc1CNC(=O)CN1CCN(Cc2nccn2C)CC1`, for which the Percent Effect was determined as 2.02%.
The value for `CCC(=O)N1CCC2(CC1)c1nc[nH]c1CCN2S(C)(=O)=O` was 13.6%.
Then `Cc1cc(C)n(-c2cncc(NCCNC(=O)CC3CCCC3)n2)n1`, with -10.2%; and `Cn1ccnc1CNC(=O)N(CCCO)C1CCCc2ccccc21` (stereo not given), with 8.36%.
For the compound `Cc1cccc(CCC(=O)N2CCOCC2c2c(C)n[nH]c2C)c1` (stereo not given), the Percent Effect amounted to 9.04%.
The value for `COc1ccc(CC(=O)N2CCCCC2Cn2cccn2)cc1OC` (stereo not given) was 5.15%.
In the case of `O=C(c1ccc[nH]1)N1CCC2(CC1)C(=O)Nc1ccccc12`, the Percent Effect was -3.84%.
For `Cc1ccc(CN2CCCC3(COCCN(Cc4c[nH]nn4)C3)C2)o1` (stereo not given), the Percent Effect amounted to 4.18%.
With `CCSc1ccc(C(=O)Nc2c(C)nn(C(C)C)c2C)cn1`, the Percent Effect worked out at 20.2%.
The value for `N#CC1(C(=O)N2CCN(Cc3cscn3)CC2)CCCC1` was 29.4%; that for `CN(C)C(CNC(=O)c1cc2c([nH]c1=O)CCCC2=O)c1ccsc1` (stereo not given) was 1.27%; that for `Cn1nccc1C1CCN(CC(O)c2cccc(F)c2)CC1` (stereo not given) was 15.3%.
Then `CC(C)N1CCC(Cc2cnc(-c3cccc(C(=O)O)c3)cn2)C1` (stereo not given), with 7.71%; and `Cc1cn2c(n1)CCC(NC(=O)CCn1cncn1)C2` (stereo not given), with -0.843%.
Then `Cc1nc(CN(Cc2cccs2)C2CCS(=O)(=O)C2)oc1C` (stereo not given), with -8.22%.
As for `c1csc(-c2nc(CN3CCOC(Cn4cccn4)C3)co2)c1` (stereo not given), the Percent Effect was 16.2%.
Consider `CC1N(CC2CC2)C(=O)COC12CCN(Cc1nccs1)CC2` (stereo not given), for which the Percent Effect was -5.88%.
`Cc1nn(CC(=O)N2CCN(c3ccccc3F)CC2)c(C)c1Cl`: the Percent Effect was found to be 9.79%.
With `c1nc2c(c(C3CC3)n1)CCN(CC1CCOC1)CC2` (stereo not given), the Percent Effect is 7.05%.
The value for `Cc1nc(CN2CCCC(NCCOc3ccccc3)C2)no1` (stereo not given) was -12.5%; that for `COc1c(C2CCCN2C(=O)c2cc(Cl)c[nH]2)c(C)nn1C` (stereo not given) was -1.4%.
Then `Cc1cc(C)c2cc(CNCc3ccccc3)c3nn(C)c(=O)n3c2c1`, with 13.4%; and `CC(O)CN(CC(=O)NC(=O)NC1CC1)c1ccccc1` (stereo not given), with 6.08%; and `Cc1cc(C)c2nc(CN3CCCC(c4cc[nH]n4)C3)cc(O)c2c1` (stereo not given), with 23.3%.
The value for `CCOc1ncccc1NC(=O)c1cc(C)c(C)s1` was 11.6%.
`CN(C)CC(=O)N1Cc2nc(C(=O)NCc3ccncc3)oc2C1`: the Percent Effect is -9.53%.
For the compound `CCn1cnnc1CNC(=O)CCC(=O)c1ccc2c(c1)OCCO2`, the Percent Effect worked out at 11.5%.
As for `CC(Oc1ccccc1C(F)(F)F)C(=O)NS(=O)(=O)C(C)C` (stereo not given), the Percent Effect was -2.84%.
Then `Cn1c(C2CC2)nc2c1CCN(CC(=O)Nc1nncs1)C2`, with -9.48%.
With `N#Cc1ncn(CCC(=O)Nc2ccc(Cl)cc2F)n1`, the Percent Effect is 30.7%.
Then `Cc1cn2c(n1)CCC(NC(=O)c1nc(C)ncc1Cl)C2` (stereo not given), with -7.16%.
As for `CN(C)c1ncc(CN2CCOC(C(=O)Nc3ccccc3)C2)cn1` (stereo not given), the Percent Effect was found to be 23.5%.
Then `CC(=O)Nc1cc(C(=O)N2CCOCC2c2ccc(C)o2)ccc1F` (stereo not given), with -20.8%.
On to `Cc1cnccc1CN1C[C@@H](O)[C@H](Oc2ccccc2)C1`, for which the Percent Effect was 11.6%.
The value for `CC1=N[C@@]2(CC[C@@H]3CN(S(=O)(=O)N(C)C)C[C@@H]32)C(=O)N1CC(C)C` was 6.52%; that for `CCCS(=O)(=O)N1CCN(c2cc(-n3nc(C)cc3C)nc(C)n2)CC1` was -11%.
As for `O=C(O)c1nnn(Cc2cccc(C(F)(F)F)c2)c1-c1cccnc1`, the Percent Effect came out at 4%.
As for `CC(C)(N)CN1CCC(c2nnc(CN3CCCC3)n2C2CC2)CC1`, the Percent Effect is 8.71%.
Take `Cc1cccc(CNC(=O)CNc2cc(CO)ccc2Cl)c1`: the Percent Effect was -4.91%.
The value for `COCC1CC2(CCN(Cc3cnn(C)c3)CC2)CN1c1ncccn1` (stereo not given) was -19%.
